Potency data for 13 compounds are collected here from PubChem BioAssay (NCATS).

Records with an inconclusive call do not appear. Entries that show only a call come without a potency. Activity calls are given as the source filed them. Calls follow the shape of the dose curve; as a rule, active = well fitted inhibition curve with a large enough effect; inconclusive = small, poorly fitted or top-dose-only effect; inactive = flat fitted curve, though single readings scatter.
Potency is read from the fitted curve at half-maximal effect.

This assay in a line: P-glycoprotein substrates identified in KB-8-5-11 adenocarcinoma cell line, qHTS therapeutic library screen (AID 1346987). Also: nearly all actives have a fitted effect of over 65% in size. As to conditions: KB-8-5-11 (P-gp overexpressing) viability, CellTiter-Glo, 72 h; series mostly up to 44.5 µM. Put shortly: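 P-gp-mediated resistance screen: KB-8-5-11 cells treated 72 h with compounds in dose-response. CellTiter-Glo viability.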
In general terms: In qHTS, concentration-response curves come from the screen itself.
Turning to `CC1(C)[C@@H](O)CC[C@]2(C)[C@H]3CC=C4[C@@H]5C[C@](C)(C(=O)O)CC[C@]5(C)CC[C@@]4(C)[C@]3(C)CC[C@@H]12`, the Potency entry is “inactive”.
As for `CC12CCC3c4ccc(O)cc4CCC3C1CC(OC1OC(C(=O)O)C(O)C(O)C1O)C2O` (stereo not drawn), the Potency result was “inactive”.
With `c1ccc(-c2ncc(CN3CCN(c4ncccn4)CC3)[nH]2)cc1` the entry was “inactive”; with `C/C=C/c1ccc2oc(-c3ccc(O)c(OC)c3)c(C)c2c1`, “inactive”.
Turning to `O=C(Nc1nc2ccccc2n1CCc1ccccc1)c1ccccc1`, the Potency entry was “inactive”.
With `C[C@@H]1CCC2C(C)(C)[C@H](O)CC[C@]2(C)[C@@]12Cc1c(O)cc3c(c1O2)CNC3=O` (stereo partly drawn) the entry was “inactive”.
With `C=C[C@H]1C(O[C@@H]2O[C@H](CO)[C@@H](O)[C@H](O)[C@H]2O)OC=C2C(=O)N3CCc4c([nH]c5ccccc45)[C@H]3C[C@H]21` (stereo partly drawn) the entry was “inactive”; with `CC(C)(O)C1CCC(C)(C2CCC3(C)C4CCC5C(C)(C(=O)OC6OC(CO)C(O)C(O)C6O)C(O)CC(O)C56CC46CCC23C)O1` (stereo not drawn), “inactive”; with `CNS(=O)(=O)c1ccccc1Nc1nc(Nc2ccc(N3CCN(C)CC3)cc2OC)ncc1Cl`, 651 nM (active).
In the case of `C=C[C@H]1[C@H](O[C@@H]2O[C@H](CO)[C@@H](O)[C@H](O)[C@H]2O)OC=C(C(=O)OC)[C@H]1CC(=O)O`, the Potency result was “inactive”.
Consider `C[C@@H]1CN(Cc2ncccn2)C[C@H]1c1nc2c(cnn2C2CCOCC2)c(=O)[nH]1`, for which the Potency entry is “inactive”.
With `COCCOc1cnc2ccn([C@H](C)c3nnc4c(F)cc(-c5cnn(C)c5)cn34)c(=O)c2c1` the entry was “inactive”; with `COC(=O)C1=CO[C@@H](O)C2C(CO)=CCC12` (stereo partly drawn), “inactive”.
